In the library only some 2.3% were active in any assay of this set; here they are far more common.
CHO-K1 Ca ag = counter-screen for M1 agonists: effect in parental CHO-K1 cells; AID 602248, 2012; 360,000 compounds, 0.48% hits; Fluo-8 calcium fluorescence; scaled to maximal ATP response, vehicle zero; activation, % at 3 µM; in the data active = activation above about 15%;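 note: untransfected CHO-K1 host cells lacking M1 receptor as counterscreen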
M1 ag = human M1 muscarinic receptor agonists, primary screen, Fluo-8 calcium fluorescence, CHO-K1 cells, HTS. 360,000 compounds, 0.33% hits. Muscarinic acetylcholine receptor M1 (Homo sapiens), P11229. AID 588814, 2011. activation, % at 3 µM. CHO-K1 hM1, agonist mode; 0% DMSO, 100% acetylcholine EC100;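 active = activation above the run's mean compound activation plus 3 SD, cut at about 16% in these data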;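 note: peak over basal fluorescence ratio within a 140 s kinetic read after compound addition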
Target sequence (P11229 whole entry, looked up): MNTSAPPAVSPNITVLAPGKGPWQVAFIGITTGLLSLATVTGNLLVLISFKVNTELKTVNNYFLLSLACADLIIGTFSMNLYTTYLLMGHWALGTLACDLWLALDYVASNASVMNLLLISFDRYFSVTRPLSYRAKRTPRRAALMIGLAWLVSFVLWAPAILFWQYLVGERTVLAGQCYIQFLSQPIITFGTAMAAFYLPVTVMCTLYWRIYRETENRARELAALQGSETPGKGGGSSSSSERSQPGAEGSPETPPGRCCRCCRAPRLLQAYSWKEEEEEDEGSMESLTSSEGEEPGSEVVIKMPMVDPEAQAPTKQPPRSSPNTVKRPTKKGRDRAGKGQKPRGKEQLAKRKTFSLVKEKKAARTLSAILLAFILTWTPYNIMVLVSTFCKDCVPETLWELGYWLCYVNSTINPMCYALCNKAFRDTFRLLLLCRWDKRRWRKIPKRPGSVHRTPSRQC
M1 antag = human M1 muscarinic receptor antagonists, primary screen, CHO-K1 cells, Fluo-8 calcium fluorescence, 1536-well. Muscarinic acetylcholine receptor M1 (Homo sapiens), P11229. CHO-K1 hM1, ACh EC80 antagonist. inhibition, % at 3 µM. 360,000 compounds, 1.3% hits. AID 588852, 2011;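 active = percent inhibition above its own plate's cutoff, namely the mean of that plate's compound wells plus 3 SD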;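 note: peak over basal fluorescence ratio during 140 s after agonist addition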
M1 PAM = human M1 muscarinic receptor positive allosteric modulators, primary screen, CHO-K1 cells, Fluo-8 calcium fluorescence, 1536-well; CHO-K1 hM1, ACh EC20; 0% = ACh EC20, 100% = maximal ACh; activation, % at 3 µM; 360,000 compounds, 0.088% hits; in the data active = activation above about 19%, passing the limit was not always enough
CHO-K1 Ca PAM = nonselective calcium activators in parental CHO-K1 cells, primary screen, counter-screen for M1 PAM project, cell-based, Fluo-8 calcium fluorescence, full deck, 1536-well; ATP EC20; 0% at ATP EC20, 100% at ATP max; activation, % at 3 µM; 360,000 compounds, 0.02% hits;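 active = activation above the run cutoff, the mean activation of all test compounds plus 3 SD, cut at about 40% in these data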;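 note: peak over basal fluorescence ratio in a 140 s read after ATP addition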
CHO-K1 Ca antag = M1 antagonist counterscreen hit in parental CHO-K1 cells. ATP-induced calcium, Fluo-8 fluorescence. inhibition, % at 3 µM. 360,000 compounds, 0.6% hits. AID 602250;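 active = inhibition above a per-plate cutoff, the plate's mean sample inhibition plus 3 SD, cut at about 24% in these data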
Each line names hits and unclear results; the compound was inactive in the other large screens.

Cc1ccc(NC(=S)NC(=O)Cc2ccccc2)c(O)c1	M1 ag 18
COc1cc(CNCc2ccc(Br)cc2)cc(OC)c1	CHO-K1 Ca ag 15
Cc1ccc2cc(CN(Cc3cccs3)Cc3nnnn3CC3CCCO3)c(=O)[nH]c2c1C (stereo not drawn)	CHO-K1 Ca antag 24
O=C(O)C1CCC(CNCc2ccccc2Cl)CC1 (stereo not drawn)	none
Cc1c(C(=O)N2CCOCC2)c(S(=O)(=O)Nc2cccc(C#N)c2)c(C)n1C	none
O=C(CCn1c(=O)oc2ccccc21)NCc1ccc2c(c1)OCO2	none
CCCCn1c(N)c(N(CCC(C)C)C(=O)c2ccc3c(c2)OCO3)c(=O)[nH]c1=O	none
COc1cc(/C=C2\SC(=S)N(NC(=O)c3ccc(O)c(OC)c3)C2=O)ccc1O	CHO-K1 Ca ag 17, M1 ag 27
CC(=O)C1=CCC(c2ccc(C)cc2)N(S(=O)(=O)c2ccc(C)cc2)C1 (stereo not drawn)	none
Cc1cccc(C(=O)NNC(=S)NC(=O)c2cccs2)c1	CHO-K1 Ca ag 85, M1 ag 84
Cc1ccc(NC(=S)NC2CCSc3ccccc32)cc1 (stereo not drawn)	M1 antag 78.9
Cc1cc(C(=O)N2CCC2(C)C(=O)O)nn1C(C)(C)C (stereo not drawn)	CHO-K1 Ca antag 26.8
CCOC(=O)C(Cc1ccc(O)cc1)NC(=O)CCc1c[nH]c2ccccc12 (stereo not drawn)	M1 ag 21
O=C(OC(c1ccccc1)c1nccc2ccccc12)c1cc([N+](=O)[O-])cc([N+](=O)[O-])c1 (stereo not drawn)	M1 antag 35
COc1ccc(C(C(=O)NC2CCCCC2)N(Cc2ccco2)C(=O)c2snc(C(N)=O)c2N)cc1 (stereo not drawn)	M1 antag 25.1
CN1CCC(Oc2ccccc2Sc2ccccc2)CC1	M1 antag 100.2
CCOC(=O)c1c(C)nc2c(c1-c1cc(OC)ccc1OC)C(=O)c1ccccc1-2	none
O=C(NC1CCN(c2ncccn2)CC1)c1ccccc1F	none
O=C(CSc1nc(=O)n(CCCN2CCOCC2)c2c1CCCC2)Nc1ccc(F)cc1	M1 antag 31
CCN(CCCNC(=O)C1CCN(S(=O)(=O)c2cccc3nonc23)CC1)Cc1ccccc1	M1 antag 47
CCOC(=O)c1ccccc1NC(=O)CN(c1ccccc1C)S(C)(=O)=O	CHO-K1 Ca antag 30
COC(=O)c1ccc(NC(=O)Nc2ccc([N+](=O)[O-])cc2)cc1	CHO-K1 Ca ag 16
O=C(O)CC(C(=O)OCC1CCCO1)N1CCOCC1 (stereo not drawn)	none
CC1CN(CC(O)COc2ccc(C#N)cc2)CCN1CC(O)COc1ccc(C#N)cc1 (stereo not drawn)	none
CC(C)CCN1CCN(CC(c2ccccc2)c2ccccc2)CC1CCO (stereo not drawn)	M1 antag 34.8
CCCC(O)(CCN1CCOCC1)c1ccc(Cl)cc1 (stereo not drawn)	M1 antag 45
O=c1oc2ccccc2c(Nc2cccc3ccccc23)c1[N+](=O)[O-]	CHO-K1 Ca antag 26
O=C(COc1ccc(Cl)cc1)N1CCN(S(=O)(=O)c2cc(F)ccc2F)CC1	none
CCOc1ccc(N(CC(=O)N2CCOCC2)S(=O)(=O)c2ccc(SC)cc2)cc1	none
COc1ccc(C(=O)C2CCCN(Cc3ccc4nonc4c3)C2)cc1F (stereo not drawn)	none
O=C(c1cccs1)N1CCN(C2CCN(Cc3ccccc3)CC2)CC1	M1 antag 39
COc1ccccc1CN1CCC(CNS(=O)(=O)c2cc(-c3onc(C)c3C)ccc2OC)CC1	M1 antag 102.4
Cc1cc(C)cc(N2C(=O)C3CCCN3C2=S)c1 (stereo not drawn)	CHO-K1 Ca ag 17
CCOc1cc(CNCCc2ccc(S(N)(=O)=O)cc2)cc(Cl)c1OCc1ccccc1	CHO-K1 Ca ag 21
CCN(CC)CCN(C(=O)c1ccc([N+](=O)[O-])cc1)c1nc2ccc(OC)cc2s1	none
